Assay results: PubChem BioAssay AID720518 (National Center for Advancing Translational Sciences (NCATS), 2013)
Records with an inconclusive call do not appear. Activity calls are given as the source filed them. Calls come from the whole dose curve.

Assay: qHTS for Inhibitors of Cell Surface uPA Generation: Wild-type Protective Antigen (WT-PrAg) Counterscreen for Cherry-picked Compounds; for activity (protection): 0% is about no effect
Conditions: cells, WT protective antigen toxicity counterscreen; series mostly up to 115 µM; activity (protection): at the top concentration
Potency is the fitted concentration of half-maximal effect.

SMILES	activity (protection)	Potency
O=C1C=C(NNC(=O)c2ccncc2)CC(c2ccccc2)C1 (stereo not given)	-0.199% (inactive)	
COc1ccc(N2CC(C(=O)Nc3nnc(SCCC4OCCO4)s3)CC2=O)cc1 (stereo not given)	-0.992% (inactive)	
CCOc1cc(/C=N/Nc2cc(C)nc3ccc(C)cc23)ccc1O	-0.441% (inactive)	
COc1ccc(CCNC(=O)CSc2nc(N)c3c(C)c(C)oc3n2)cc1OC	-1.24% (inactive)	
O=c1[nH]c(=O)n(CCc2ccccc2)c(O)c1C=NC1CC1	-0.566% (inactive)	
CCn1nc(NS(=O)(=O)c2ccccc2)c2cc3cc(C)ccc3nc21	-1.97% (inactive)	
CCN(CC(=O)Nc1c(F)cccc1F)C(=O)c1ccc(-c2ccc(C(C)=O)cc2)o1	-1.23% (inactive)	
CCOC(=O)c1c(C)oc2ccc(OC(=O)COc3c(F)c(F)c(F)c(F)c3F)cc12	-0.307% (inactive)	
Cc1cc(C)c(NC(=O)Cn2nnc(C(=O)NCc3ccc4c(c3)OCO4)c2N)c(C)c1	3.21% (inactive)	
Cc1ccc(-n2c(O)c(C=NCCN3CCNCC3)c(=O)[nH]c2=S)cc1	6.27% (inactive)	
COc1ccc(-c2csc(NC(C)c3nc4cc(C(=O)NCCCO)ccc4n3Cc3ccc(C)cc3)n2)cc1 (stereo not given)	0.17% (inactive)	
CCOc1cc(N2CCOCC2)c(OCC)cc1NC(=O)c1[nH]c(C)c(C(C)=O)c1C	-1.39% (inactive)	
CCOc1ccc(NC(=S)N2CCC(c3ccc(C)cc3)C2)cc1 (stereo not given)	-1.3% (inactive)	
O=C(COc1cccc2ccccc12)NNC(=O)c1cnccn1	-1.17% (inactive)	
C[C@H](CO)N1C[C@H](C)[C@@H](CN(C)C(=O)Nc2ccccc2)Oc2ccc(NC(=O)Cn3cnnn3)cc2C1=O	-0.0378% (inactive)	
CC(C)NC(=O)NC(=O)CN1C(=O)NC(Cc2c[nH]c3ccccc23)C1=O (stereo not given)	-0.356% (inactive)	
Cc1ccc(C)c(NC(=O)CCN2CCN(c3ccccc3F)CC2)c1	0.501% (inactive)	
C=CCN1C=C2C(=O)C(C)(OC(=O)c3cnc4ccccc4n3)C(=O)C=C2C=C1/C=C/COC (stereo not given)	-0.821% (inactive)	
S=C(Nc1ccccc1Cl)N1CCCC(c2ccccc2)=N1		16.5 µM (active)
COc1cc2oc(=O)ccc2cc1[C@H](O)[C@@H](O)C(C)(C)O	-0.25% (inactive)	

SMILES	activity (protection)	Potency
C=C1C(=O)[C@@]23[C@H](O)C[C@@H]4C(C)(C)CC[C@H](O)[C@]4(C)[C@@H]2C[C@H](O)[C@@H]1[C@H]3O	-0.321% (inactive)	
C=CCc1cc(S(=O)(=O)c2ccc(O)c(CC=C)c2)ccc1O	4.47% (inactive)	
COc1ccccc1NS(=O)(=O)c1cc(NC(=O)CCc2nc3ccccc3c(=O)[nH]2)ccc1C	-1.11% (inactive)	
CSCC[C@H](NC(=O)[C@H](Cc1ccccc1)n1c(=O)[nH]c2ccccc2c1=O)C(=O)N1CCC[C@@H]1C(=O)O	-0.445% (inactive)	
O=C(Cc1ccc(Cl)cc1)c1c[nH]c(C(=O)NCCCn2ccnc2)c1	1.41% (inactive)	
COc1ccc([C@H]2[C@H](C(=O)OC(C)(C)C)N3N=Cc4ccccc4C3C23C(=O)c2ccccc2C3=O)cc1OC (stereo not given in full)	-2.24% (inactive)	
CCN(CC)C(=O)Cn1cc(/C=C(\C#N)C(=O)NC2CC2)c2ccccc21	2.13% (inactive)	
CCc1ccc(N2CC(C(=O)Nc3ccc4c(c3)OCO4)CC2=O)cc1 (stereo not given)	1.62% (inactive)	
NC(=O)C1CCN(C(=O)c2cccc3ccccc23)CC1	0.996% (inactive)	
CN(C)c1ccc(S(=O)(=O)N2CCC(Cc3ccccc3)CC2)cn1	-0.825% (inactive)	
CCOc1ccc(Cl)cc1/C=N/NC(=O)c1ccccc1	-0.125% (inactive)	
CCCn1nnc(NC(=S)NC(=O)c2ccccc2OC)n1	-0.0432% (inactive)	
CCN(c1ccc(OC)cc1)S(=O)(=O)c1ccc2c(c1)NC(=O)CS2	-1.04% (inactive)	
COC(/C=C/Nc1ccc(Cl)cc1)=C(C#N)C#N	0.456% (inactive)	
COc1ccc(-c2cc3nc(-c4ccccc4)cc(N4CCCC(O)C4)n3n2)cc1 (stereo not given)	2.16% (inactive)	
O=c1[nH]c2c(s1)C(c1ccc(O)cc1)C1C3CCC(C3)C1S2 (stereo not given)	4.5% (inactive)	
CCN(C(=O)c1c(C)noc1C)c1c(N)n(Cc2ccccc2)c(=O)[nH]c1=O	0.52% (inactive)	
CCCCN(CC(=O)NCc1ccc(F)cc1)C(=O)c1ccco1	1.58% (inactive)	
CC(=O)c1cnc2nc(SCc3cccc(C)c3)nn2c1C	-1.51% (inactive)	
Cc1cc(SCc2ccc(Cl)cc2)nc(=O)[nH]1	-2.11% (inactive)	
